Screening results deposited in PubChem by several laboratories.
CHT PAM – human CHT allosteric activation; Q9GZV3; CHT-expressing cells, membrane potential dye, choline EC20; stronger effect = higher value; LV-AA mutant CHT in HEK293 cells; B-score at 10 µM; actives 0.49% (n = 310,000); AID 488977;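 active = initial fluorescence not abnormally high and integrated response B-score, plate-corrected, over 3 SD above library mean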
Target sequence (Q9GZV3 whole entry, looked up): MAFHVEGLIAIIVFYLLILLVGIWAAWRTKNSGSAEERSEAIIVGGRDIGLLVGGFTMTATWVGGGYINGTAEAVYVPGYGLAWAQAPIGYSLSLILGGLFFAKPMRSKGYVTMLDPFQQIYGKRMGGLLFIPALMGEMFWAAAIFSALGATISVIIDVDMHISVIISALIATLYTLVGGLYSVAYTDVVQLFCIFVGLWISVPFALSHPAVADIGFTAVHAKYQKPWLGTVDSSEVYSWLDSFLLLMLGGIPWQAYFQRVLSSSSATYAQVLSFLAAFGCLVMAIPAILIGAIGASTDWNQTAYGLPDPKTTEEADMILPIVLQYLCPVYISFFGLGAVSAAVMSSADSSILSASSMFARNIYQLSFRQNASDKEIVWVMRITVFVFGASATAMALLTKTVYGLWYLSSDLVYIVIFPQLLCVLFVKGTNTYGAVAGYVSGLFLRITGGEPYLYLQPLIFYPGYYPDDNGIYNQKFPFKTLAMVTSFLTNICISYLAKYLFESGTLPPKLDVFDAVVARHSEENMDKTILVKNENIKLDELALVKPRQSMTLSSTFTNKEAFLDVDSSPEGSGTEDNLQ
PKA-R2B act – activators of human PKA-R2B complex. PKA-R2B holoenzyme dissociation, Cy5-IP20 fluorescence polarization; R2B truncated from residue 108, S112A mutant; 0% DMSO only, 100% 113 µM cGMP. activation, % at 11.4 µM. actives 0.079% (n = 340,000). AID 504700;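 active = activation above a cutoff set at the mean over all compounds plus 3 SD, cut at about 18% in these data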;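 also: higher means more holoenzyme dissociation and a rise in polarization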
PKA-R1A activ – PKA-R1A complex activation; P00514+P68181; PKA-R1A dissociation, Cy5-IP20 fluorescence polarization; scaled: DMSO 0%, 113 µM cGMP 100%; activation, % at 11.4 µM; actives 0.083% (n = 340,000);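 active = percent activation above the mean of all tested compounds plus 3 SD, cut at about 19% in these data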;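 also: higher means more PKAc released from R1A so a rise in polarization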
CHT block – human CHT choline transport inhibition. B-score at 10 µM. actives 0.86% (n = 310,000). Q9GZV3. CHT-expressing cells, membrane potential dye, choline response; stronger effect = lower value;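 active = B-score over 3 SD under the library average, and starting fluorescence ratio not unusually high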;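 also: choline stimulus applied at its EC90 after an EC20 pre-addition; B-score computed on integrated fluorescence ratio after choline addition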
TMEM16A act – mouse TMEM16A channel activation, primary screen | actives 0.3% (n = 340,000) | HEK293 TMEM16A/YFP-H148Q/I152L, iodide quench fluorescence; stronger effect = lower value | B-score at 10 µM | Q8BHY3 | AID 623877;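 active = fluorescence-ratio B-score plate-corrected deviation score at least 3 library SD below zero, with starting fluorescence score within 5 deviations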;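 also: channel opened by trigger with iodide after compound preincubation; score built on the fluorescence ratio of max minus min over baseline; more negative score means more quench and so TMEM16A activation or potentiation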
ANO1 block – blocks the mouse calcium-activated chloride channel TMEM16A; HEK293 TMEM16A/YFP iodide influx fluorescence, ionomycin; actives 1.2% (n = 310,000); normalized B-score (activity score, 25-100; higher = stronger inhibition) at 10 µM; AID 588511;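 active = ratio plate-corrected score three or more library SD toward inhibition, starting fluorescence score within five deviations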;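 also: score derived from kinetic fluorescence span divided by baseline fluorescence per well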
TMEM16A reconf – TMEM16A (mouse) chloride channel inhibition, re-confirmation. shares compounds with ANO1 block. HEK293 TMEM16A/YFP-H148Q, iodide quench fluorescence; ionomycin added to raise cell calcium. inhibition, % at 10 µM. actives 39% (n = 2,300);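 active = mean duplicate percent inhibition, scaled so buffer wells are 0 and the reference blocker 100, over three buffer SD above buffer mean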
HEK293 Ca mobil – alters calcium mobilization in TMEM16A HEK293 cells, counter-screen; shares compounds with ANO1 block; TMEM16A/YFP HEK293, Fluo4 calcium mobilization; calcium response (% of ionomycin), % at 10 µM; actives 2% (n = 2,300);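 active = duplicate-averaged calcium signal over 20% of the ionomycin maximum, relative to buffer baseline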;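 also: each well's signal is peak minus trough fluorescence divided by its pre-addition baseline; 0% = buffer wells and 100% = ionomycin wells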
Parental YFP cnt – acts in parental YFP-HEK293 cells lacking TMEM16A, counter-screen; YFP ratio F(max-min)/F0 at 10 µM; 2,300 tested, under 10 active; shares compounds with ANO1 block; iodide YFP quench, ionomycin;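 active = yellow fluorescent protein signal ratio exceeding the buffer control mean by over 5 SD of those controls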;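 also: ratio is mean of duplicate wells from kinetic YFP trace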
ClC-1 rat inh – rat ClC-1 inhibition, TMEM16A specificity screen. shares compounds with ANO1 block. CHO ClC-1-YFP, iodide influx fluorescence quench; iodide control reads 0, buffer control 100. ratio percent, % at 10 µM. 2,300 tested, under 10 active. AID 652236;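 active = duplicate-mean ratio percent above the mean of iodide-only control wells, which defines zero, plus 5 of their SD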;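 also: higher percent means stronger block of ClC-1 iodide influx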
The depositor's hits bear a star; i = inactive; x = no result given. Only some compounds are listed: those with a hit (about 2.5% of all), similar ones and a draw of the others.

SMILES	CHT PAM	PKA-R2B act	PKA-R1A activ	CHT block	TMEM16A act	ANO1 block	TMEM16A reconf	HEK293 Ca mobil	Parental YFP cnt	ClC-1 rat inh
Cc1c2ccccc2nc2ccccc12	i	0.6	-8.8	i	i	i	x	x	x	x
CC(=O)c1cccc(N=c2scc(-c3ccc(S(=O)(=O)N4CCOCC4)cc3)n2CCO)c1	i	-5.5	-5.8	i	i	25*	37.5%*	i	-1.04	-18.5
CCCCc1cc(=O)oc2cc(OCC(=O)N3CCc4ccccc43)ccc12	i	2.9	9.8	i	i	i	x	x	x	x
COc1ccc(-c2cn(CCO)c(CCN)n2)cc1	i	11.4	-6.1	i	i	i	x	x	x	x
Cc1ccccc1S(=O)(=O)N1[C@@H](c2ccc(F)cc2)C(C(=O)O)=CC[C@H]1c1ccc(Cl)cc1	i	-5.9	-3.9	i	i	100*	28.0%*	i	-1.31	-39.0
Cc1ccc(N2C(=O)CC(C)CC2=O)cc1	i	-3.0	-1.3	i	i	i	x	x	x	x
CCn1cc(C(=O)OCC(=O)N(C)Cc2ccccc2)c(=O)c2ccc(C)nc21	i	1.4	-5.6	i	i	i	x	x	x	x
C=C(C)COc1ccc2c(C)c(C)c(=O)oc2c1OCC(=C)C	i	5.0	-6.0	i	i	i	x	x	x	x
COc1ccc(NS(=O)(=O)c2ccc3c(c2)Cc2ccccc2-3)cn1	i	-14.1	-0.5	i	i	25*	i	i	-1.51	-3.0
COc1ccc(/C=N/Nc2nnc(Cc3ccccc3)c(=O)[nH]2)cc1	i	5.7	-1.6	i	i	i	i	i	-0.357	-3.5
CC(C)(C)C1=Nn2c(nnc2-c2ccccn2)SC1	i	-7.9	-8.2	i	i	i	i	i	-1.22	-15.0
CC(C)CC(=O)Nc1ccccc1Oc1ccccc1	i	-4.1	14.7	i	i	i	x	x	x	x
COc1ccc2cc3cc(C(=O)N4CCN(Cc5ccc6c(c5)OCO6)CC4)oc3nc2c1	i	-15.8	-13.5	i	i	25*	i	i	-1.11	-4.5
NC(=O)C1CCN(C2=C(Cl)C(=O)c3ccccc3C2=O)CC1	i	-8.7	-5.6	i	i	100*	28.5%*	i	-0.968	-30.5
O=C(NNC(=O)c1cccnc1Cl)c1ccc(F)cc1	i	1.3	5.6	i	i	i	x	x	x	x
CC(C)Cn1c(Cc2ccccc2)n[nH]c1=S	i	-3.7	-2.5	i	i	100*	i	i	-1.18	-3.5
CCn1c(SCC(=O)c2[nH]c(C)c(C(C)=O)c2C)nnc1-c1cccs1	i	0.5	-8.7	i	i	25*	39.5%*	i	-0.864	-24.0
Cc1ccc(Nc2nc3nonc3[nH]c2=O)cc1Cl	i	-1.1	-4.8	i	i	100*	40.5%*	i	-1.03	-23.0
COc1ccccc1CNC(=O)CSc1nc(N)c(C#N)c(-c2cccs2)c1C#N	i	-5.5	-4.7	i	i	i	x	x	x	x
COc1ccc(-c2csc(=Nc3ccccc3)n2CCO)cc1	i	12.3	-4.1	i	i	100*	44.5%*	i	-1.24	0.0
CCc1ccc(CNc2ccc(N3CCN(C(C)=O)CC3)cc2)cc1	i	-16.8	-10.2	i	i	25*	i	i	-1.15	-13.5
C[C@]12C=CC(=O)C=C1CC[C@@H]1C2[C@@H](O)C[C@@]2(C)C1CC[C@]2(O)C(=O)COC(=O)CCC(=O)O (some centres not stated)	i	-6.2	-12.7	i	i	i	x	x	x	x
Cc1ccc2nc(N3CC(C)OC(C)C3)nc(-c3ccccc3)c2c1 (configuration not stated)	i	-11.3	-3.2	i	i	i	x	x	x	x
O=C(NNC(=S)Nc1ccc(F)c(Cl)c1)C1CC1	i	6.3	-9.2	i	i	i	x	x	x	x
O=C(Nc1nc(-c2ccc(F)c(F)c2)cs1)c1ccc(OCC2CCCO2)cc1 (configuration not stated)	i	-6.0	-8.8	i	i	25*	i	i	-1.17	-7.0
SMILES	CHT PAM	PKA-R2B act	PKA-R1A activ	CHT block	TMEM16A act	ANO1 block	TMEM16A reconf	HEK293 Ca mobil	Parental YFP cnt	ClC-1 rat inh
CC(=O)c1c(C)nn(CC(O)COc2ccc3c(c2)CCC3)c1C (configuration not stated)	i	-15.3	-8.7	i	i	25*	i	i	-1.07	-6.5
Cc1nn(-c2nc(-c3ccco3)cc(C(F)(F)F)n2)c(C)c1Br	i	-2.3	10.8	i	i	25*	i	i	-1.01	-2.0
O=C(Nc1ccsc1C(=O)O)c1cccc(Oc2ccccc2)c1	i	-6.5	-8.7	i	i	100*	52.0%*	i	-1.02	-8.5
Cn1c(CCC(=O)O)nc2cc(S(=O)(=O)N3CCCCC3)ccc21	x	-2.7	-2.3	x	i	x	x	x	x	x
NC(CCCCCP(=O)(c1ccccc1)c1ccccc1)C(=O)O (configuration not stated)	i	x	x	i	x	i	x	x	x	x
COc1ccccc1CNC(=O)c1nn(-c2ccc(C)cc2)c(=O)c2c1c1ccccc1n2C	i	-1.2	-5.7	i	i	i	i	i	-1.31	-4.0
Cc1ccc(-c2noc(CSc3nnnn3C3CCCCC3)n2)cc1	i	-4.2	-7.4	i	i	100*	29.5%*	i	-1.12	-12.0
CC(OC(=O)Cn1c(C(F)(F)F)nc2ccccc21)C(=O)N1CCCc2ccccc21 (configuration not stated)	i	-5.7	-17.3	i	i	100*	i	i	-1.32	0.5
Cc1ccc(S(=O)(=O)N(C)c2ccc(OCC(=O)Nc3nc4ccccc4s3)cc2)cc1	i	-2.1	2.5	i	i	i	i	i	-0.851	-16.0
N#Cc1c(NC(=O)CN2C(=O)c3ccccc3C2=O)oc(-c2ccccc2)c1-c1ccccc1	i	-4.9	-3.0	i	i	i	x	x	x	x
CCCn1c(CN(C)Cc2ccccc2)nc2c1c(=O)n(C)c(=O)n2C	i	14.2	2.1	i	i	i	x	x	x	x
